Screen size: about 300,000 compounds; about 3,200 (1.1%) were called active.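 How the source made its calls: active means inhibition above the campaign mean inhibition plus 3 SD (cut at about 35% in these data); inactive means the rest.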 This excerpt belongs to a sample that is enriched for actives.

Chain of Glutathione S-transferase omega-1 (Homo sapiens) (P78417 whole entry, looked up): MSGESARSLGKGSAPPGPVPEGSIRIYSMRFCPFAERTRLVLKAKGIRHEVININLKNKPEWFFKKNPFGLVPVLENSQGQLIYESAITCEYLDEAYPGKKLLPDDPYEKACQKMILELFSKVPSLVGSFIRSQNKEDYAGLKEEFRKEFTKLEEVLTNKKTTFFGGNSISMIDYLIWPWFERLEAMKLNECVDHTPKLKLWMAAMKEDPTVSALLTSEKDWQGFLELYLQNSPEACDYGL

This assay concerns the target Glutathione S-transferase omega-1 (Homo sapiens) (UniProt P78417). In words: inhibitors of recombinant GSTO1, primary screen, counter-screen for RBBP9 inhibitor project, biochemical, fluorescence polarization (AID 1974).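 Further: 0% = GSTO1-1 with DMSO and 100% = wells lacking GSTO1-1 enzyme.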 The settings on record: recombinant GSTO1, activity-based probe fluorescence polarization; at 5.96 µM; hits give high values.
With `CCOC(=O)c1cc(Sc2ccccc2N)cc(C(=O)OCC)n1`, the inhibition was 8.34% (inactive).

As for `Cc1ccccc1S(=O)(=O)N1[C@@H](c2cccc(Cl)c2)C(C(=O)O)=CC[C@H]1c1ccc(Cl)cc1`, the inhibition was -219% (inactive).

Regarding `CCc1nnc(NC(=O)CSc2nc3c(c(=O)n2-c2ccccc2OC)SCC3)s1`, the inhibition was 35.6% (active). In the case of `CC1(C)Cc2ccccc2-c2nc(CN3CCOCC3)[nH]c(=O)c21`, the inhibition is -0.05% (inactive). `COC(=O)c1ccc(CSc2nncn2C)cc1`: the inhibition was -6.04% (inactive). In the case of `Cc1ccc(SCC2=NNC(=O)C2)cc1`, the inhibition is 42.2% (active). To `CC(C)(C)n1cnnc1Sc1ccc([N+](=O)[O-])cn1` belongs 39.1% (active); to `Nc1ccccc1/C=N\N=C/c1ccccc1N`, 8.02% (inactive); to `NC(=O)CSc1nnc(NC(=O)c2ccc3ccccc3c2)s1`, -7.13% (inactive). `C[n+]1ccccc1C1CCCC/C1=N\Nc1ccc([N+](=O)[O-])cc1[N+](=O)[O-]` (stereo unspecified): the inhibition is 45.5% (active). In the case of `O=C(Nc1cccc(F)c1)c1cc(-c2ccco2)nc2ccccc12` it was -14.9% (inactive); in that of `CCOC(=O)[C@H]1[C@H]2COc3ccc(Cl)cc3[C@@H]2N2C(=O)c3cc(C)ccc3NC(=O)[C@@]12C`, 1.13% (inactive).

Regarding `CC(C)CN(C(=O)COC(=O)c1ccc(Cl)c(N)c1)c1c(N)n(Cc2ccccc2)c(=O)[nH]c1=O`, the inhibition is 3.23% (inactive). In the case of `CC(OC(=O)CNC(=O)c1ccco1)C(=O)Nc1ccc(Cl)cn1` (stereo unspecified) it was 1.63% (inactive); in that of `Cc1cccc(C)c1NC(=O)CSc1ccc([N+](=O)[O-])cn1`, 5.11% (inactive); in that of `CCCc1nc2ccccc2c(=O)n1NC(=O)c1c(O)c2ccccc2[nH]c1=O`, 5.47% (inactive). In the case of `O=[N+]([O-])c1ccc(C=Nc2ccc(Cl)cc2Cl)s1` it was 38.5% (active); in that of `COc1ccc2c(c1)C(=O)Nc1cc(Cl)ccc1N2`, 9.43% (inactive).

On to `COc1ccccc1CN1CC(C(=O)NCCc2cn[nH]c2)CCC1=O` (stereo unspecified), for which the inhibition was -2.71% (inactive). To `O=C(CSc1n[nH]c(-c2cccs2)n1)N1CCCCC1` belongs 0.4% (inactive). In the case of `Cc1ccc(NC(=O)CN(C)C(=O)Cn2nnc(-c3ccccc3)n2)cc1` it was 1.43% (inactive).

One may read the inhibition as the change of the read-out against control, counted positive when it falls.

These data come from PubChem BioAssay AID1974 (The Scripps Research Institute Molecular Screening Center, 2009).
